According to PubChem BioAssay (Tox21):
Inconclusive results are not listed. Activity calls are given as the source filed them. Calls follow the shape of the dose curve; as a rule, active = well fitted cell-killing curve with a large enough effect in the repeat runs; inconclusive = weak or mixed curves, or effect the other way; inactive = no such curve, though single readings can be large or run the other way.

Test: qHTS assay to identify small molecule antagonists of the glucocorticoid receptor (GR) signaling pathway - cell viability counter screen (AID 720693); also: nearly all actives have a fitted effect of over 55% in size
Settings: GR-bla HeLa viability, CellTiter-Glo luminescence, 18 h, with 5 nM dexamethasone present; series mostly up to 58.5 µM; viability change, negative = cytotoxic: at the top concentration
% is scaled to controls: 0 for no effect and ±100 for the full control effect.

| SMILES | viability change, negative = cytotoxic |
| --- | --- |
| COC(=O)c1sccc1S(N)(=O)=O | -1.56% (inactive) |
| Nc1nc2ccc(OC(F)(F)F)cc2s1 | -10.6% (inactive) |
| O=C(c1ccccc1)c1ccc(O)cc1 | -4.86% [at 78.9 µM] (inactive) |
| CC(C)(O)c1coc(S(=O)(=O)NC(=O)Nc2c3c(cc4c2CCC4)CCC3)c1 | -0.844% (inactive) |
| Nc1ccc(N=Nc2ccc(N)cc2)cc1 | -7.65% (inactive) |
| CC/C=C\C/C=C\C/C=C\CCCCCCCC(=O)OCC | -20.7% [at 78.9 µM] (inactive) |
| Oc1ccc2c(c1)Cc1ccccc1-2 | -20.7% (inactive) |
| COc1ccc(CCN(C)CCCN2CCc3cc(OC)c(OC)cc3CC2=O)cc1OC | 0.447% (inactive) |
| O=C(CCS)OCC(COC(=O)CCS)(COC(=O)CCS)COC(=O)CCS | 11.9% (inactive) |
| COc1cc(S(=O)(=O)Nc2ccccc2)c(OC)cc1N | 9.94% (inactive) |
| O=C(O)c1cccc(C[C@@H]2COc3ccc(OCc4nc5cc(F)ccc5s4)cc3[C@@H]2O)c1 | 2.5% (inactive) |
| CC(C)OC(=O)c1ccccc1C(=O)OC(C)C | -10.5% (inactive) |
| [Cl][Nd]([Cl])[Cl] | 8.71% (inactive) |
| Cc1ccccc1S(N)(=O)=O | -3.18% (inactive) |
| Cc1ccc2c(c1[N+](=O)[O-])C(=O)c1ccccc1C2=O | 0.0654% (inactive) |
| CCN(CC)CCOC(=O)C(c1ccccc1)c1ccccc1 | 2.96% (inactive) |
| O=S(=O)(Cl)c1c(Cl)cccc1Cl | 1.53% (inactive) |
| O=C(/C=C/c1ccc([N+](=O)[O-])cc1)c1ccccc1 | -19% (inactive) |
| c1ccc(CNc2ncnc3c2ncn3C2CCCCO2)cc1 (stereo not given) | -5.27% (inactive) |
| O=C(O)c1cc(Cl)cc(Cl)c1O | 8.4% (inactive) |
| CS(=O)(=O)c1ccc([C@@H](C[C@H]2CCC(=O)C2)C(=O)Nc2cnccn2)cc1Cl | -3.72% (inactive) |
| Nc1c(Cl)cc(Cl)cc1[N+](=O)[O-] | 9.88% (inactive) |
| CC(C)(C)C(O)/C=C/c1ccc2c(c1)OCO2 (stereo not given) | -2.91% (inactive) |
| COc1cc(OC)c2ccc(=O)oc2c1 | -6.67% (inactive) |

Test: qHTS assay for identifying genotoxic compounds that show differential cytotoxicity against isogenic chicken DT40 cell lines with known DNA damage response pathways - wild type cell line (AID 743012); also: nearly all actives have a fitted effect of over 60% in size; also: potency is read from the fitted curve at half-maximal effect
Settings: DT40 wild type chicken cells viability, CellTiter-Glo, 40 h; series mostly up to 68.4 µM; activity change, negative = cytotoxicity: at the top concentration
In short: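 Cells (DT40 wild type, 300/well) are treated with DMSO-dissolved compounds after a ~0.5 h pre-incubation and kept 40 h at 37 C/5% CO2. Viability is then measured by CellTiter-Glo luminescence following 30 min at room temperature.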

| SMILES | activity change, negative = cytotoxicity | Potency |
| --- | --- | --- |
| CCCCCCCCCCCSCC(=O)O | -0.611% (inactive) |  |
| CC(=O)OCCC(C)CC(C)(C)C (stereo not given) | 24.1% (inactive) |  |
| C=C(C)c1ccccc1 | 6.12% (inactive) |  |
| O[C@@H](CNC[C@H](O)[C@H]1CCc2cc(F)ccc2O1)[C@@H]1CCc2cc(F)ccc2O1 |  | 6.68 µM (active) |
| CO[C@@H]1[C@@H](OC)[C@H](C)[C@@](O)(CC(=O)O)O[C@H]1[C@H](C)[C@H]1O[C@@]2(CC[C@@](C)([C@H]3CC[C@@](C)([C@@H]4O[C@@H]([C@H]5O[C@](C)(O)[C@H](C)C[C@@H]5C)C[C@@H]4OC4C[C@H](OC)[C@@H](OC)[C@H](C)O4)O3)O2)C[C@H](O)[C@H]1C (stereo not given in full) |  | 0.168 µM (active) |
| CCN(Cc1cccc(S(=O)(=O)O)c1)c1ccc(C(=C2C=CC(=[N+](CC)Cc3cccc(S(=O)(=O)O)c3)C=C2)c2ccccc2S(=O)(=O)[O-])cc1 |  | 15.4 µM (active) |
| CC(C)C(O)C(C)(C)CO (stereo not given) | -3.63% [at 95 µM] (inactive) |  |
| COC(=O)C1=C(C)NC(C)=C(C(=O)OC(C)(C)CN(C)CCC(c2ccccc2)c2ccccc2)C1c1cccc([N+](=O)[O-])c1 (stereo not given) |  | 5.96 µM (active) |
| CC(=O)Oc1cccc(O)c1 | 12.2% (inactive) |  |
| CCN(Cc1cccc(S(=O)(=O)O)c1)c1ccc(C(=C2C=CC(=[N+](CC)Cc3cccc(S(=O)(=O)O)c3)C=C2)c2ccc(O)cc2S(=O)(=O)[O-])cc1 |  | 10.5 µM (active) |
| Cc1c(C2(c3cc(Br)c(O)c(Br)c3C)OS(=O)(=O)c3ccccc32)cc(Br)c(O)c1Br |  | 18.8 µM (active) |
